# Publication doi:10.1101/2024.03.05.583629
# Target: pT7_6His-AlfaTag-HOXD13 (human, UniProt P35453 263-343)
# Assay: PADIT-seq
# Conditions: dsDNA, one strand shown
# Sequence of pT7_6His-AlfaTag-HOXD13 (P35453 263-343): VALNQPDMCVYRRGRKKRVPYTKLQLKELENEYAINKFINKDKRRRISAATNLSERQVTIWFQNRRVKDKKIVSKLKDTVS
row,Sequence,binding signal [log2FC]
1,CTCGAGGATATCAAGATCTGGCCTCGGCCGCGCCCGCGGAACCTCTAGCTAGCCGACTCACTATAGGGATAATCGCCCTGAGCAAAGACC,-1.09 ± 0.134
2,CTCGAGGATATCAAGATCTGGCCTCGGCATTTTATATGGAACCTCTAGCTAGCCGACTCACTATAGGGATAATCGCCCTGAGCAAAGACC,3.31 ± 0.0819
3,CTCGAGGATATCAAGATCTGGCCTCGGCGTTTTAGTGGGAACCTCTAGCTAGCCGACTCACTATAGGGATAATCGCCCTGAGCAAAGACC,1.76 ± 0.0845
4,CTCGAGGATATCAAGATCTGGCCTCGGCTCATGGGCGGGAACCTCTAGCTAGCCGACTCACTATAGGGATAATCGCCCTGAGCAAAGACC,-1.04 ± 0.124
5,CTCGAGGATATCAAGATCTGGCCTCGGCGTTTTAACGGGAACCTCTAGCTAGCCGACTCACTATAGGGATAATCGCCCTGAGCAAAGACC,1.81 ± 0.0879
6,CTCGAGGATATCAAGATCTGGCCTCGGCCGCCACCGCGGAACCTCTAGCTAGCCGACTCACTATAGGGATAATCGCCCTGAGCAAAGACC,-0.959 ± 0.127
7,CTCGAGGATATCAAGATCTGGCCTCGGCCGCTTTCGCGGAACCTCTAGCTAGCCGACTCACTATAGGGATAATCGCCCTGAGCAAAGACC,-1.06 ± 0.128
8,CTCGAGGATATCAAGATCTGGCCTCGGCAGGTTAAAAGGAACCTCTAGCTAGCCGACTCACTATAGGGATAATCGCCCTGAGCAAAGACC,0.752 ± 0.0728
9,CTCGAGGATATCAAGATCTGGCCTCGGCGCGTGGATAGGAACCTCTAGCTAGCCGACTCACTATAGGGATAATCGCCCTGAGCAAAGACC,-0.997 ± 0.122
10,CTCGAGGATATCAAGATCTGGCCTCGGCACAGTAAAAGGAACCTCTAGCTAGCCGACTCACTATAGGGATAATCGCCCTGAGCAAAGACC,1.94 ± 0.076
11,CTCGAGGATATCAAGATCTGGCCTCGGCTTTTTAGGCGGAACCTCTAGCTAGCCGACTCACTATAGGGATAATCGCCCTGAGCAAAGACC,0.0492 ± 0.119
12,CTCGAGGATATCAAGATCTGGCCTCGGCGGGATAAAAGGAACCTCTAGCTAGCCGACTCACTATAGGGATAATCGCCCTGAGCAAAGACC,0.241 ± 0.0798
13,CTCGAGGATATCAAGATCTGGCCTCGGCATTTTAATCGGAACCTCTAGCTAGCCGACTCACTATAGGGATAATCGCCCTGAGCAAAGACC,1.1 ± 0.0894
14,CTCGAGGATATCAAGATCTGGCCTCGGCGCGTGGTTAGGAACCTCTAGCTAGCCGACTCACTATAGGGATAATCGCCCTGAGCAAAGACC,-0.958 ± 0.117
15,CTCGAGGATATCAAGATCTGGCCTCGGCAAACTAAAAGGAACCTCTAGCTAGCCGACTCACTATAGGGATAATCGCCCTGAGCAAAGACC,-0.484 ± 0.203
16,CTCGAGGATATCAAGATCTGGCCTCGGCGTATGGGCGGGAACCTCTAGCTAGCCGACTCACTATAGGGATAATCGCCCTGAGCAAAGACC,-0.957 ± 0.105
17,CTCGAGGATATCAAGATCTGGCCTCGGCTCCCCACGCGGAACCTCTAGCTAGCCGACTCACTATAGGGATAATCGCCCTGAGCAAAGACC,-0.217 ± 0.124
18,CTCGAGGATATCAAGATCTGGCCTCGGCGCGTTGGCGGGAACCTCTAGCTAGCCGACTCACTATAGGGATAATCGCCCTGAGCAAAGACC,-1.07 ± 0.16
19,CTCGAGGATATCAAGATCTGGCCTCGGCAAATGGGCGGGAACCTCTAGCTAGCCGACTCACTATAGGGATAATCGCCCTGAGCAAAGACC,-0.536 ± 0.104

row,Sequence,binding signal [log2FC]
1,CTCGAGGATATCAAGATCTGGCCTCGGCGCGTGGACTGGAACCTCTAGCTAGCCGACTCACTATAGGGATAATCGCCCTGAGCAAAGACC,-0.334 ± 0.121
2,CTCGAGGATATCAAGATCTGGCCTCGGCGCGTGGTATGGAACCTCTAGCTAGCCGACTCACTATAGGGATAATCGCCCTGAGCAAAGACC,-1.06 ± 0.113
3,CTCGAGGATATCAAGATCTGGCCTCGGCAGATTAAAAGGAACCTCTAGCTAGCCGACTCACTATAGGGATAATCGCCCTGAGCAAAGACC,1.14 ± 0.0686
4,CTCGAGGATATCAAGATCTGGCCTCGGCGCATGGGCGGGAACCTCTAGCTAGCCGACTCACTATAGGGATAATCGCCCTGAGCAAAGACC,-0.757 ± 0.112
5,CTCGAGGATATCAAGATCTGGCCTCGGCGTTTTAAGTGGAACCTCTAGCTAGCCGACTCACTATAGGGATAATCGCCCTGAGCAAAGACC,0.876 ± 0.107
6,CTCGAGGATATCAAGATCTGGCCTCGGCATTTTAATAGGAACCTCTAGCTAGCCGACTCACTATAGGGATAATCGCCCTGAGCAAAGACC,2.83 ± 0.073
7,CTCGAGGATATCAAGATCTGGCCTCGGCCGATGGGCGGGAACCTCTAGCTAGCCGACTCACTATAGGGATAATCGCCCTGAGCAAAGACC,-1.02 ± 0.115
8,CTCGAGGATATCAAGATCTGGCCTCGGCATATGGGCGGGAACCTCTAGCTAGCCGACTCACTATAGGGATAATCGCCCTGAGCAAAGACC,-0.745 ± 0.103
9,CTCGAGGATATCAAGATCTGGCCTCGGCCGTTGGGCGGGAACCTCTAGCTAGCCGACTCACTATAGGGATAATCGCCCTGAGCAAAGACC,-0.921 ± 0.107
10,CTCGAGGATATCAAGATCTGGCCTCGGCCATTGGGCGGGAACCTCTAGCTAGCCGACTCACTATAGGGATAATCGCCCTGAGCAAAGACC,-0.505 ± 0.104
11,CTCGAGGATATCAAGATCTGGCCTCGGCATTTTACAGGGAACCTCTAGCTAGCCGACTCACTATAGGGATAATCGCCCTGAGCAAAGACC,3.08 ± 0.0772
12,CTCGAGGATATCAAGATCTGGCCTCGGCTTTTTACCTGGAACCTCTAGCTAGCCGACTCACTATAGGGATAATCGCCCTGAGCAAAGACC,-0.185 ± 0.138
13,CTCGAGGATATCAAGATCTGGCCTCGGCATTTTAAGAGGAACCTCTAGCTAGCCGACTCACTATAGGGATAATCGCCCTGAGCAAAGACC,2.98 ± 0.0964
14,CTCGAGGATATCAAGATCTGGCCTCGGCTACATAAAAGGAACCTCTAGCTAGCCGACTCACTATAGGGATAATCGCCCTGAGCAAAGACC,2.05 ± 0.0966
15,CTCGAGGATATCAAGATCTGGCCTCGGCGTTTTAGCCGGAACCTCTAGCTAGCCGACTCACTATAGGGATAATCGCCCTGAGCAAAGACC,-0.579 ± 0.147
16,CTCGAGGATATCAAGATCTGGCCTCGGCAGAATAAAAGGAACCTCTAGCTAGCCGACTCACTATAGGGATAATCGCCCTGAGCAAAGACC,0.976 ± 0.0851
17,CTCGAGGATATCAAGATCTGGCCTCGGCAGTTGGGCGGGAACCTCTAGCTAGCCGACTCACTATAGGGATAATCGCCCTGAGCAAAGACC,-0.843 ± 0.104
18,CTCGAGGATATCAAGATCTGGCCTCGGCCTTTTAGTGGGAACCTCTAGCTAGCCGACTCACTATAGGGATAATCGCCCTGAGCAAAGACC,1.46 ± 0.0766
19,CTCGAGGATATCAAGATCTGGCCTCGGCATATTAAAAGGAACCTCTAGCTAGCCGACTCACTATAGGGATAATCGCCCTGAGCAAAGACC,2.69 ± 0.07
